# Compound activity: PubChem BioAssay, National Center for Advancing Translational Sciences (NCATS)
# PTHR1 agonist: qHTS for PTHR1 Agonists: Primary Screen; Parathyroid hormone/parathyroid hormone-related peptide receptor (Homo sapiens), Q03431; HEK293 GP2 PTHR1 cells, GloSensor cAMP luminescence, 1 h; Potency, µM (highest dose often 115 µM), inactives show top-dose activation, actives largely listed as activators; 410,000 compounds, 0.075% hits; AID 743266, 2014; also: potency is read from the fitted curve at half-maximal effect; nearly all actives have a fitted effect of over 55% in size
# Target sequence (Q03431 whole entry, looked up): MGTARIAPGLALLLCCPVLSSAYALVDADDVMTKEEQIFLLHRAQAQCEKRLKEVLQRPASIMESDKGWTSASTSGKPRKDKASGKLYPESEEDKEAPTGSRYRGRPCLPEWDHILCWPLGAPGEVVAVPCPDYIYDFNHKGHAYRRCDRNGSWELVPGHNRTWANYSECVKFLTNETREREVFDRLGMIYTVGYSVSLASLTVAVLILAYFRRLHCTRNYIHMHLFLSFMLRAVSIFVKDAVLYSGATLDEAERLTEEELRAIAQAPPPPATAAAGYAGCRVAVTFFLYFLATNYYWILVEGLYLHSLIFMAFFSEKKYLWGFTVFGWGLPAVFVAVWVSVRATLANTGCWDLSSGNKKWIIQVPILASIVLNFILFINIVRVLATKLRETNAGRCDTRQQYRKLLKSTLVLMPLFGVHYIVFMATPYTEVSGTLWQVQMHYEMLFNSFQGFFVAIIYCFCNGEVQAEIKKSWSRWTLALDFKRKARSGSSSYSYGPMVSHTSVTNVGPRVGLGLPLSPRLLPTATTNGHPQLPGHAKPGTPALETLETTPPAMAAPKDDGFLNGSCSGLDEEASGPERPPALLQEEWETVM
#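 HEK-293-derived GP2 cells expressing PTHR1 and a GloSensor cAMP reporter, 3,000/well, plated overnight, given luciferin plus IBMX (each 0.5 mM as added) for 1 h at 37 °C, then compound for 1 h at 37 °C. Luminescence was read after 15 min at room temperature.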
# LDHA inh: qHTS assay for inhibitors of human lactate dehydrogenase; AID 1347041, 2019; purified LDHA, NADH/diaphorase-resazurin fluorescence; active compounds read low; L-lactate dehydrogenase A chain (Homo sapiens), P00338; activity change, % (values are at about 110 or 230 µM); 480,000 compounds, 0.15% hits; in the data active = activity change below about -30%; inconclusive = mostly about -25% to -30%;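 also: plate controls were DMSO wells for no effect and wells without enzyme for full effect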
#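 Human LDH5 (2 nM) was incubated with 0.06 mM NADH and 0.2 mM pyruvate for 5 min at room temperature in Tris pH 7.4. Remaining NADH was coupled through diaphorase/resazurin, and resorufin fluorescence was read at 0 and 20 min.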
# TDP-43 yeast inh: qHTS of TDP-43 Inhibitors; 410,000 compounds, 1.8% hits; TDP-43 expressing yeast growth rescue, BacTiter-Glo, 24 h; Potency, µM (titrated, usually from 46.1 µM), inactives show at the top dose growth rescue (activation), most hits filed as activators; also: potency is read from the fitted curve at half-maximal effect; % of control where 0% means no effect; nearly all actives have a fitted effect of over 50% in size
#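 Galactose-induced TDP-43 yeast, OD600=0.02, compound pinned; 24 hr, 30 deg C; BacTiter-Glo luminescence for growth. Inhibitors of TDP-43 toxicity read as activators.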
# FUS suppressor: qHTS for Suppressors of FUS Proteinopathy: Primary screen using FUS-linked yeast assay; 390,000 compounds, 0.24% hits; AID 1347120, 2019; Potency, µM (highest dose often 76.6 µM), hits mostly activators; S. cerevisiae FUS-expressing, growth rescue, OD600, 24 h;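 also: potency is read from the fitted curve at half-maximal effect; plate controls were DMSO vehicle for no effect and reference control for full effect; nearly all actives have a fitted effect of over 55% in size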
#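 FUS-expressing yeast, raffinose-pregrown, induced in 2% galactose minimal medium at OD 0.005; compounds in a dilution series, 24hr at 30C. Growth restoration read as absorbance at 600 nm. CP55940 positive control, DMSO negative.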
# Abeta yeast res: qHTS for compounds that reverse cellular toxicity of Amyloid beta (A-beta) peptide in yeast: Primary Screen | yeast expressing A-beta42, growth rescue, OD600, 48 h; response scale: 0% DMSO, 100% iron-clioquinol control | Potency, µM (titrated, usually from 46.1 µM), hits mostly activators | 410,000 compounds, 0.063% hits | AID 1347071, 2019; also: potency is read from the fitted curve at half-maximal effect; nearly all actives have a fitted effect of over 55% in size
#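 Yeast A-beta toxicity model in growth medium with pinned compounds, 48 h at 30 C; growth read as absorbance at 600 nm. Normalized to FeCl3/clioquinol equimolar mix (positive) and DMSO (negative).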
# aSyn rescue: qHTS of alpha-syn Inhibitors | Yeast expressing alpha-synuclein, growth rescue, BacTiter-Glo, 24 h | Potency, µM (series often up to 46.1 µM), without a hit: at the highest dose growth rescue (activation), most hits filed as activators | 370,000 compounds, 0.14% hits | AID 652106, 2013; also: potency is read from the fitted curve at half-maximal effect; % of control where 0% means no effect; nearly all actives have a fitted effect of over 65% in size
#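 Rescue of yeast growth: cells expressing toxic alpha-synuclein, induced in galactose at OD600 0.02, incubated with compound 24 h at 30 C. ATP luminescence quantified growth; inhibitors of toxicity appear as activators.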
# Starred values were filed as active, the others as inactive; i = inactive; ? = inconclusive; . = not tested or not shown; ! = not confirmed by another sample; [ ] = remark or other dose. Most compounds without a hit are left out; they make up all but 1.9% or so of the library. Unless noted, calls follow the shape of the dose curve; as a rule, active = well fitted curve in the direction sought with a large enough effect; inconclusive = small, poorly fitted or top-dose-only effect, or another doubt; inactive = no such curve, though single readings can be large; an effect the other way counts as inactive or inconclusive.
SMILES,PTHR1 agonist,LDHA inh,TDP-43 yeast inh,FUS suppressor,Abeta yeast res,aSyn rescue
CN1CCN(C(=O)c2c(NC(=O)c3ccco3)sc3c2CCC(C(C)(C)C)C3)CC1 (stereo not given),-7%,-10,-1%,i,i,-6%
COc1cc(/C=C/C(=O)N2CCC=CC2=O)cc(OC)c1OC,-86%,-3,22µM*,i,i,13%
CCCc1cc(-c2n[nH]c(=S)n2CC)cs1,-24%,-10,35µM*,i,i,-9%
O=C1CSc2ccc(C(=O)NC3CC3)cc2N1,.,5,.,.,.,.
CC1CCc2c(sc(NC(=O)c3ccco3)c2C(=O)O)C1 (stereo not given),-19%,-41*,-94%,i,i,-60%
N#Cc1c2n(c(=O)n(CCOc3cccc(F)c3)c1=O)CCC2,.,1,.,.,.,.
C#CCOCCOCCOCCNc1nc(N2CCN(C(=O)CCCCCCCCCCNC(=O)[C@@H](CCSC)n3cc(CCO)nn3)CC2)nc(N2CCN(C(=O)CCCCCCCCCCNC(=O)[C@H](CCC(=O)O)n3cc(CCCCCN)nn3)CC2)n1,10%,1,19%,11µM*,i,-21%
Cc1cc(Nc2ccc(C(C)C)cc2)nc(-n2nc(C)cc2C)n1,i,1,20µM*,?,i,.
COc1cc(C#N)ccc1OCc1ccc(Cl)cc1Cl,.,-2,.,.,.,.
NC(=O)c1ccc(CN(C2CC2)S(=O)(=O)c2cccc3nsnc23)cc1,.,4,.,.,.,.
Cc1oc(-c2nc(C#N)c(NCCCN(C)C)o2)cc1S(=O)(=O)N1CCCCCC1,.,-18,.,.,.,.
COC(=O)NC(=S)Nc1ccc(Oc2ccc(Cl)cc2Cl)c(Cl)c1,-6%[57.5 µM],0,18µM*,i,i,-19%
Cc1[nH]c2ccc(C(=O)N3CCN(c4ccc(F)cc4)CC3)cc2c1C,i,3,14µM*,i,i,13%
C=CCC[C@H](Cc1ccc(F)cc1)C(=O)OC[C@H]1CCCN1C(=O)[C@@H](CC=C)CC(=O)NCCO,-14%,6,-2%,i,i,3%
CN(CC1COc2ccccc2O1)C(=S)Nc1ccccc1 (stereo not given),i,-3,13µM*,i,?,14%
COc1ccc(C(O)c2nc(-c3cccc(C(F)(F)F)c3)cs2)cc1 (stereo not given),0%,0,22µM*,?,i,12%
c1cnc(SCCOc2cccc3ccccc23)nc1,-31%,-1,11µM*,i,i,-5%
O=C(COC(=O)CCC(=O)c1ccc(Cl)cc1)NCc1ccc(F)cc1,i,-4,14µM*,i,i,2%
CN(C)c1cc(-c2ccc(Br)cc2)oc(=O)c1Cl,-31%,-10,7.9µM*,i,i,2%
COc1cccc(NC(=O)N2CCN(c3nc(C)cc(Nc4ccc(C)cc4)n3)CC2)c1,.,11,.,.,.,.
O=C(Nc1cccc(C(F)(F)F)c1)c1cccc2c(-c3cccnc3)coc12,i,-7,16µM*,i,i,-1%
CCOC(=O)N1CCN(C(=O)c2cc3occc3n2Cc2ccccc2Cl)CC1,.,1,.,.,.,.
COc1ccc(C(=O)Nc2cccc(-c3cn4ccsc4n3)c2)c(OC)c1,-3%,-4,5µM*,?,i,.
CC(=O)Nc1ccc(NC(=O)CCNS(=O)(=O)c2ccc3c(c2)CCN3C(=O)C2CC2)cc1,.,-3,.,.,.,.
Cc1ccc2c(CN(Cc3ccco3)Cc3ccco3)cc(=O)oc2c1C,.,-1,.,.,.,.
Cc1ccc(Cl)cc1N1CCN(C(=O)c2ccc(C)c(-n3c(C)nc4cccnc43)c2)CC1,-35%,1,7%,22µM*,i,.
CC(NC(=O)c1nccnc1N)c1ccc(Cl)cc1 (stereo not given),.,-7,.,.,.,.
CCOC(=O)[C@H]1[C@H]2COc3ccc(Br)cc3[C@@H]2N2C(=O)c3cc(F)c(F)cc3NC(=O)[C@@]12C,-40%,-8,29%,28µM*,i,1%
